Experimental data taken from PubChem BioAssay (NCI).
About 83,000 compounds went through this panel and 20% of them were active in at least one assay; those are over-represented in the sample as a whole.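 Each cell line was grown in a 96-well plate and treated with one concentration of compound for 48 hours. Values below 10 were considered active.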 Values without a mark were called inactive. Calls of active or inactive are those of the source.

Columns and labels:
Assay in all cases: NCI-60 one-dose screen, 48 h (100 = growth as untreated, 0 = no growth, -100 = all killed)
Conditions in all cases: 10 µM unless noted
EKVX NSCLC = test system: EKVX NSCLC
SN12C renal = test system: SN12C renal
UO-31 renal = test system: UO-31 renal
ACHN renal = test system: ACHN renal
CAKI-1 renal = test system: CAKI-1 renal
CCRF-CEM leukemia = test system: CCRF-CEM leukemia
MOLT-4 leukemia = test system: MOLT-4 leukemia
SR leukemia = test system: SR leukemia
RPMI-8226 leukemia = test system: RPMI-8226 leukemia
OVCAR-8 ovarian = test system: OVCAR-8 ovarian
OVCAR-5 ovarian = test system: OVCAR-5 ovarian
OVCAR-4 ovarian = test system: OVCAR-4 ovarian
SK-OV-3 ovarian = test system: SK-OV-3 ovarian
IGROV1 ovarian = test system: IGROV1 ovarian
OVCAR-3 ovarian = test system: OVCAR-3 ovarian
HS 578T breast = test system: HS 578T breast
NCI/ADR-RES ovarian = test system: NCI/ADR-RES ovarian
T-47D breast = test system: T-47D breast
A498 renal = test system: A498 renal

| Compound | growth (EKVX NSCLC) | growth (SN12C renal) | growth (UO-31 renal) | growth (ACHN renal) | growth (CAKI-1 renal) | growth (CCRF-CEM leukemia) | growth (MOLT-4 leukemia) | growth (SR leukemia) | growth (RPMI-8226 leukemia) | growth (OVCAR-8 ovarian) | growth (OVCAR-5 ovarian) | growth (OVCAR-4 ovarian) | growth (SK-OV-3 ovarian) | growth (IGROV1 ovarian) | growth (OVCAR-3 ovarian) | growth (HS 578T breast) | growth (NCI/ADR-RES ovarian) | growth (T-47D breast) | growth (A498 renal) |
| --- | --- | --- | --- | --- | --- | --- | --- | --- | --- | --- | --- | --- | --- | --- | --- | --- | --- | --- | --- |
| Cc1cc2nc3c4cc(Cl)ccc4n(CC(=S)NCCN(C)C)c3nc2cc1C | 4.02% (active) | 40.9% | -68.1% (active) | -96.4% (active) | -92.3% (active) | -49.3% (active) | -60.3% (active) | -43.8% (active) | -19.6% (active) | -66.9% (active) | -42.6% (active) | -24.1% (active) | -16.4% (active) | -74% (active) | -47% (active) | 51.4% | -56.4% (active) | 61.7% | – |
| O=C1Nc2ccc(Cl)cc2/C1=C/c1ccc(OCC(=O)c2ccc(Br)cc2)cc1 | 81.6% | 93.5% | 73.4% | 88.4% | 76.1% | 102% | 95.6% | 103% | – | – | 93.2% | 91.7% | 79.9% | 63% | 90.3% | 89.3% | 93.3% | 84.2% | 107% |
| COc1ccc(-c2nn3c(-c4ccccc4F)nnc3s2)cc1 | 70% | 58.2% | 65% | 78.1% | 50.7% | 58.5% | 35.1% | 15.4% | – | 68.3% | 81.2% | 82% | 84% | 57.3% | 49.6% | 74.2% | 21.3% | 46% | 16.4% |
| CN(C)CCCNc1c2ccccc2nc2c1oc1ccc(Cl)cc12 | 43.5% | 26.6% | 39.5% | 17.5% | 21.4% | – | 3.74% (active) | -30.8% (active) | 14.4% | 25.4% | 51.6% | 50.6% | 57.6% | 25.8% | 63.5% | 47.7% | 22% | 63.7% | 7.63% (active) |
| CS(=O)(=O)c1ccc(-c2nc3ccccn3c2-c2nc3ccc([N+](=O)[O-])cc3[nH]2)cc1 | 91% | 94.8% | 77.7% | 88.6% | 86.2% | 101% | 90.3% | 95.2% | – | 94.5% | 97.8% | 93.2% | 107% | 81% | 110% | 99.7% | 92.2% | 91.2% | 87.5% |
| CN(C)CCCOc1c2ccc(Cl)cc2nc2c1oc1ccc(Cl)cc12 | 31.8% | 21.4% | 2.96% (active) | -85.6% (active) | -12.1% (active) | – | 1.92% (active) | -31.1% (active) | -20.8% (active) | 26.7% | – | 50.6% | 41.4% | 6.89% (active) | – | 26.3% | -20.8% (active) | 58.7% | -6.7% (active) |
| CCN1CCN(S(=O)(=O)c2oc(-c3ccc(Cl)cc3)nc2C#N)CC1 | 95.6% | 78.7% | 33.2% | -86.6% (active) | 65% | 2.3% (active) | 0.374% (active) | – | 29% | 85% | 94.8% | 105% | 129% | 7.89% (active) | – | 105% | 96% | 7.45% (active) | 93.2% |
| OC1CCN(CCCOc2c3ccc(Cl)cc3nc3c2oc2ccccc23)CC1 | -43.4% (active) | 6.58% (active) | -52.1% (active) | -50.1% (active) | -3.51% (active) | 2.24% (active) | -21.5% (active) | -38.5% (active) | -15.1% (active) | – | -4.92% (active) | 1.3% (active) | 7.92% (active) | -18% (active) | – | -6.78% (active) | 6.48% (active) | 11% | -91.3% (active) |
| COc1cc(/C=C/C(=O)c2cc(OC)c(OC)c(OC)c2)ccc1Oc1nc(NCCO)nc(N2CCOCC2)n1 | 11.2% | 9.45% (active) | 20.9% | -52.5% (active) | 15.6% | 0.121% (active) | 6.72% (active) | -0.481% (active) | -24.9% (active) | 21.2% | 18.3% | 20% | 7.04% (active) | 1.1% (active) | -3.03% (active) | 7.51% (active) | 64.5% | 19.2% | – |
| O=C1/C(=C/C2=Cc3ccccc3OC2)SC(=S)N1c1ccc(F)cc1 | 94.7% | 93% | 86.3% | 76% | 90.6% | – | 108% | 97.2% | 104% | 105% | 100% | 96.1% | 108% | 95.9% | – | 99.2% | 108% | 87.7% | 71.6% |
| CN(C)CCCNc1c2ccc(Cl)cc2nc2c1oc1ccccc12 | -26.7% (active) | 6.3% (active) | 12.3% | -36.5% (active) | 6.06% (active) | – | -1.03% (active) | -18.8% (active) | -21.1% (active) | -17.9% (active) | 1.91% (active) | 8.04% (active) | 42% | -13% (active) | 31% | 37% | 2.84% (active) | 46.3% | 8.64% (active) |
| CSCCC(C(=O)O)N1C(=O)/C(=C/c2ccc(O)c(O)c2)SC1=S (configuration not stated) | 96.2% | 99.2% | 89.3% | 99.9% | 95.6% | – | 108% | 103% | 110% | – | 94.6% | 101% | 110% | 98.9% | 111% | 104% | 108% | 95.1% | 85.3% |
| O=C(CCN1C(=O)/C(=C/c2ccccc2F)SC1=S)N1CCOCC1 | 86.8% | 73.9% | 67.6% | 62.2% | 84.7% | 53.3% | 89.9% | 46.7% | 59.7% | – | – | 99.1% | 135% | 61.9% | 99.8% | 101% | 99.8% | 59.3% | 111% |
| Clc1ccc(Cc2nnc3sc(-c4cccnc4)nn23)cc1 | 85.2% | 100% | 71.7% | 96.8% | 84% | – | 97.2% | 91.1% | 97.5% | 96.6% | – | 94.2% | 114% | 95.4% | – | 101% | 81.3% | 89.2% | 83.9% |
| Clc1ccc2c(OCCCN3CCOCC3)c3oc4ccccc4c3nc2c1 | 34.6% | 30.4% | 22.2% | 15.3% | 19.7% | – | 11.7% | 11.9% | 29% | 31.2% | – | 59% | 71.8% | 19.7% | 69.5% | 38.4% | 36.3% | 40.8% | 13.6% |
| COc1cc2nc(-c3ccc(Cl)cc3)cc(OCCCNCC3CCCO3)c2cc1OC (configuration not stated) | 67.1% | 47.3% | 57.3% | 46.6% | 17.3% | 49.1% | 40.6% | 19.5% | 8.63% (active) | – | – | 79.4% | 88.4% | 33.7% | 87.7% | 76.6% | 46.8% | 77.1% | 47.9% |
| COc1cccc(COc2ccc(/C=C3/C(=O)Nc4cc(Cl)ccc43)cc2)c1 | 87.6% | 91.1% | 75.4% | 96.9% | 90.6% | 82.6% | -25.9% (active) | – | 78% | 90.8% | 96.1% | 96.6% | 100% | 87.6% | 105% | 91% | 90.3% | 80.6% | 93% |
| COc1ccc(COc2ccc(/C=C3/C(=O)Nc4cc(Cl)ccc43)cc2)cc1 | 95.8% | 94.1% | 79.4% | 95.7% | 88.3% | 6.11% (active) | 108% | 109% | 89.9% | 96.3% | – | 93.5% | 107% | 92.4% | 102% | 89% | 94.4% | 90.2% | 83.7% |
